TexasRed autofl = Texas Red region autofluorescence | Compound fluorescence, Texas Red channel, 547/618 nm; active compounds read high | max dye-equivalent concentration, M | 0.06% of 59,000 active | AID 587; in the data active = max dye-equivalent concentration above about 10 nM; inconclusive = between about 1.1 nM and that limit
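qHTS profiling of intrinsic compound fluorescence; 100 mM Tris pH 8.0; 15 min RT; ex 547 / em 618 nm; response expressed as Texas Red dye-equivalent concentration from six-point plate standard.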
A647 fluor = compound fluoresces in the A647 spectral region; AID 592; max dye-equivalent concentration, M; 59,000 tested, under 10 active; Compound fluorescence, A647 channel (570/671 nm), Tris buffer;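 note: values scaled relative to a standard on each plate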
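Each compound's intrinsic fluorescence at 570 nm excitation and 671 nm emission is measured across its concentration series in 100 mM Tris, pH 8.0, after 15 min at room temperature, and reported relative to an A647 curve.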
A488 autofl = compound autofluorescence in A488 spectral region | 0.1% of 59,000 active | AID 591 | max dye equivalency, M | compound autofluorescence, A488 spectral region, dye equivalency; Compound Type: qHTS ECL - MLSMR
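Compound autofluorescence was read in 100 mM Tris pH 8.0 after 15 min at room temperature, ex 480 nm/em 540 nm. Intensities were converted to A488 dye-equivalent concentration using an on-plate six-point A488 standard curve.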
Resorufin autofl = resorufin region autofluorescence | Compound fluorescence, resorufin region 547/598 nm, buffer; active compounds read high | max dye-equivalent concentration, M | 0.04% of 59,000 active | AID 588
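Compounds in 100 mM Tris, pH 8.0, incubated 15 min at room temperature, then fluorescence read at 547 nm excitation/598 nm emission. Signal converted to dye-equivalent concentration via an on-plate six-point resorufin standard curve, per compound concentration.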
Fluorescein autfl = fluorescein region autofluorescence. max fluorescein-equivalent concentration, M. Compound autofluorescence, 480/540 nm, fluorescein-equivalent; active compounds read high. 0.91% of 59,000 active. AID 593; in the data active = max fluorescein-equivalent concentration above about 10 nM; inconclusive = between about 1.1 nM and that limit
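Read-out is intrinsic compound fluorescence at 480/540 nm (excitation/emission), expressed as dye-equivalent concentration using a fluorescein standard series run on every plate. Compounds sat 15 min at room temperature in 100 mM Tris, pH 8.0.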
Rhodamine fluor = compound autofluorescence in rhodamine spectral region; Rhodamine-region fluorescence, 547/598 nm, Tris buffer; active compounds read high; max dye-equivalent concentration, M; 0.05% of 59,000 active; AID 594; in the data active = max dye-equivalent concentration above about 11 nM; inconclusive = between about 1.1 nM and that limit
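Steps: pin-transfer compounds into pH 8.0 Tris (100 mM), hold 15 min at room temperature, image with a 547/598 nm filter pair, and convert intensities to rhodamine-equivalent concentration using a six-point on-plate rhodamine series.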
* hit, by the source's call; i = inactive; ? = inconclusive; ! = not confirmed by another sample. Only some compounds are listed: those with a hit (about 0.9% of all), similar ones and a draw of the others. Unless noted, the rule behind the calls is not given here.

SMILES	TexasRed autofl	A647 fluor	A488 autofl	Resorufin autofl	Fluorescein autfl	Rhodamine fluor
COc1ccc(-c2ccc(-c3noc(-c4ccccc4OC)n3)c(OC)n2)cc1	i	1e-09	?	i	2.8e-08M*	i
COc1ccc(C2CNC(=O)C2)cc1OC1CCCC1 (stereo not drawn)	i	1.3e-09	i	i	1.1e-08M*	i
Fc1ccccc1N1CCN(c2nc3ccccc3n3nnnc23)CC1	i	3.1e-08	i	i	1.6e-08M*	i
O=c1oc2c(CN3CCCCCC3)c(O)ccc2cc1-c1nc2ccccc2[nH]1	i	1e-09	1.4e-07M*	i	3e-06M*	i
N=c1c(C(=O)NCc2ccco2)cc2c(=O)n3ccccc3nc2n1Cc1ccc(Cl)cc1	?	3.2e-09	i	i	?	i
COc1ccc2c(C)cc(SCC(=O)N3CCOCC3)nc2c1	i	3.7e-08	?	i	5.9e-08M*	i
N#Cc1c(/N=C/c2cccs2)sc2c1CCC2	i	2.5e-08	i	i	?	i
CCOC(=O)c1c(C)[nH]c(C=Nc2ccccc2)c1O	?	3.6e-08	i	i	1.7e-08M*	i
COC(=O)[C@@H](NC(=O)c1cc(-c2ccccc2)nc2ccccc12)c1ccccc1	i	9.2e-09	i	i	i	i
COC(=O)CC[C@@H](C)[C@H]1CC[C@H]2[C@H]3CC[C@H]4C[C@@H]5CC[C@@]4(C)C3(O5)[C@@H](Br)[C@@H](Br)[C@@]12C	i	1e-09	i	i	i	i
O=C(O)[C@@H]1CCCN1Cc1cc2ccccc2c2ccccc12	i	5.7e-08	i	i	?	i
COc1ccc(OC)c(C2C3CN(C(C)C)CC=C3C(C#N)=C(N)C2(C#N)C#N)c1 (stereo not drawn)	i	1e-09	i	i	3.2e-08M*	i
O=C1c2ccccc2-c2n[nH]c3cccc1c23	i	8.6e-09	?	i	4.7e-08M*	i
N=c1c(C(=O)NCc2ccco2)cc2c(=O)n3ccccc3nc2n1Cc1ccccc1	i	3.4e-08	i	i	1.9e-08M*	i
CSc1ccc(C2C(C#N)=C(N)Oc3c2ccc(=O)c2c(C)oc(C)c32)cc1 (stereo not drawn)	i	7.5e-09	i	i	?	i
CCCCNC(=O)c1cc2c(=O)n3cccc(C)c3nc2n(Cc2ccncc2)c1=N	?	3.2e-09	i	i	1.6e-08M*	i
CN(C)c1ccc(/C=C/C(O)=C2/C(=O)N(C)C3(C)CC2c2ccccc2O3)cc1 (stereo not drawn)	i	1e-09	i	i	1.6e-08M*	i
COC(=O)[C@@H]1[C@@H]2C[C@H]3c4[nH]c5ccccc5c4CCN3C[C@@H]2CC[C@@H]1OS(=O)(=O)O	i	5.2e-08	i	i	?	i
N#CC1=C(N)SC(N)=C(C#N)C1c1ccoc1	i	2.2e-08	i	i	1.8e-08M*	i
Cc1ccc(C2C(C#N)=C(N)SC(N)=C2C#N)c(C)c1	i	1.9e-08	i	i	1e-08M*	i
O=C(CCc1ccc(O)cc1)c1c(O)cc(O)cc1O[C@@H]1O[C@@H](CO)[C@@H](O)[C@@H](O)[C@H]1O	i	4.3e-09	i	i	i	i
COc1ccc(-c2coc3cc(O[C@@H]4O[C@@H](CO)[C@@H](O)[C@@H](O)[C@H]4O)cc(O)c3c2=O)cc1	i	5.2e-09	i	i	i	i
C[C@H](O)C(=O)C1=Nc2c(nc(N)[nH]c2=O)NC1	?	9.6e-09	?	i	4e-08M*	i
[Cu].[O-]/N=C1/C(=[OH+])Nc2ccccc21.[O-]Nc1c(O)[nH]c2ccccc12	?	1e-09	i	i	i	i
O=C1c2c(O)cc(O)cc2O[C@@H](c2ccc(O)c(O)c2)[C@H]1O	i	2.6e-08	i	i	?	i
SMILES	TexasRed autofl	A647 fluor	A488 autofl	Resorufin autofl	Fluorescein autfl	Rhodamine fluor
O=c1c(-c2ccccc2)n[nH]c2ccccc12	i	1e-09	i	i	i	i
CN1[C@@H]2CC[C@H]1CC(OC(=O)[C@@H](CO)c1ccccc1)C2 (stereo partly drawn)	?	3.9e-09	i	i	3e-08M*!	i
CCCN1CC=C2C(C#N)=C(N)C(C#N)(C#N)C(c3cccc(OC)c3OC)C2C1 (stereo not drawn)	i	3.1e-09	?	i	5.3e-08M*	i
CCOc1ccc(C2C=C(c3ccc(C)cc3)Nc3nnnn32)cc1 (stereo not drawn)	i	1e-09	i	i	?	i
CCCCCCCCCCCCCCC/C=C\[C@H](O)[C@@H](NC(=O)CCCCCCCCCCCCC)OC (tested in a mixture with another compound)	?	5.2e-08	i	i	?	i
O=S(=O)(Nc1nc2ccccc2nc1N1CCN(c2ccccn2)CC1)c1ccc(Cl)cc1	i	1e-09	i	i	1.7e-08M*	i
O=C1CCCc2c1cc(C(=O)Nc1ccc(Cl)cn1)c(=O)n2-c1ccccc1	i	9.4e-09	i	i	i	i
O=c1c2ccccc2c(/C=N/n2cnnc2)c(O)n1-c1ccccc1F	i	2.8e-09	i	i	1.3e-08M*	i
COc1ccccc1/C=c1\sc2nc(-c3ccco3)nn2c1=O	i	6.3e-09	i	i	i	i
CCCCCC[C@@H]([C@H](C)O)n1cnc2c(N)ncnc21	?	1.2e-09	i	i	?	i
Cc1ccc(C[C@H](Cc2nc3ccccc3[nH]2)c2nc3ccccc3[nH]2)cc1	i	4.2e-09	i	i	i	i
NC1=CC(=O)c2cccc3cccc1c23	i	2.6e-08	?	i	3.6e-08M*	i
COc1cccc(C2C=C(c3ccc(Br)s3)Nc3ncnn32)c1OC (stereo not drawn)	i	1e-09	i	i	1.5e-08M*	i
Cc1ccnn2c(-c3ccccc3)c3c(=O)n(C)c(=O)n(C)c3c12	i	9.5e-09	i	i	1.2e-08M*	i
C=C1C[C@@]23C[C@]1(O)CC[C@@H]2[C@]12C=C[C@@H](O)[C@@](C)(C(=O)O1)[C@@H]2[C@@H]3C(=O)O	i	2.7e-08	i	i	i	i
O=C(c1ccco1)[C@@H]1[C@@H]2C(=O)N(c3ccc(F)cc3)C(=O)[C@@H]2C2c3ccccc3C=CN21 (stereo partly drawn)	?	5.7e-09	i	i	1.3e-08M*	i
CC(=O)c1c(C)nc2cc(Cl)ccc2c1N	i	1e-09	i	i	i	i
